Assay results taken from PubChem BioAssay (NCATS).
Results filed as inconclusive are left out. Unmarked numbers belong to inactive results. Activity calls are given as the source filed them. Calls follow the shape of the dose curve; as a rule, active = well fitted inhibition curve with a large enough effect; inconclusive = small, poorly fitted or top-dose-only effect; inactive = flat fitted curve, though single readings scatter.

experiment: P-glycoprotein substrates identified in KB-8-5-11 adenocarcinoma cell line, qHTS therapeutic library screen (AID 1346987); details: KB-8-5-11 (P-gp overexpressing) viability, CellTiter-Glo, 72 h; series mostly up to 44.5 µM; activity change, negative = cytotoxicity: at the top concentration; also: nearly all actives have a fitted effect of over 65% in size
Method in brief: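 Human cervical adenocarcinoma KB-8-5-11 cells, selected in colchicine to over-express P-gp and assayed without it, were exposed for 72 h to titrated compounds. An ATP-based luminescent viability signal gave AC50.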
% is scaled to controls: 0 for no effect and ±100 for the full control effect.

**Q.** For `C/C=C(\C)C(=O)OC1C=C(C)CC(OC(=O)c2ccc(O)cc2)C2C1(C)CCC2(O)C(C)C` (stereo not drawn), which “activity change, negative = cytotoxicity” value is on record?
**A.** Its value is -21.9% [at 17.3 µM].

**Q.** For `CC(C)=CCC[C@](C)(O[C@@H]1O[C@H](CO[C@@H]2OC[C@@H](O)[C@H](O)[C@H]2O)[C@@H](O)[C@H](O)[C@H]1O)[C@H]1CC[C@]2(C)[C@@H]1[C@H](O)C[C@@H]1[C@@]3(C)CC[C@H](O[C@@H]4O[C@H](CO)[C@@H](O)[C@H](O)[C@H]4O)C(C)(C)[C@@H]3CC[C@]12C`, which “activity change, negative = cytotoxicity” value is on record?
**A.** Its value is 4.28% [at 17.3 µM].

**Q.** With `CCCC(CCC)C(N)=O` as the compound, how does the “activity change, negative = cytotoxicity” value read?
**A.** Its value is 0.374%.

**Q.** With `CC(=O)O[C@@H]1[C@H](O[C@@H]2O[C@@H](CO)[C@H](O)[C@H]2O)[C@@H](O[C@@H]2O[C@@H](C)[C@H](O[C@@H]3OC[C@@H](O)[C@H](O)[C@H]3O)[C@@H](O)[C@H]2O)[C@H](OC(=O)[C@]23CCC(C)(C)C[C@H]2C2=CCC4[C@@]5(C)CC[C@H](O[C@@H]6O[C@H](C(=O)O)[C@@H](O)[C@H](O)[C@H]6O[C@@H]6O[C@H](CO)[C@H](O)[C@H](O)[C@H]6O)[C@@](C)(C=O)C5CC[C@@]4(C)[C@]2(C)C[C@H]3O)O[C@@H]1C` (stereo partly drawn) as the compound, how does the outcome read?
**A.** Its outcome is “inactive [at 9.29 µM]”.

**Q.** With `C/C=C(\C)C(=O)OC1C(C)C2(O)C(C=C(CO)CC3(O)C(=O)C(C)=CC32)C2C(C)(C)C12OC(C)=O` (stereo not drawn) as the compound, how does the “activity change, negative = cytotoxicity” value read?
**A.** The value was -36.3% [at 17.3 µM].

**Q.** Which “activity change, negative = cytotoxicity” value does the source give for `CC(C)=CCCC1(C)C2CCC1(C)C(O)C2` (stereo not drawn) here?
**A.** The value was -16.2%.

**Q.** With `CCCCCCCC/C=C\CCCCCCCC(=O)OC[C@@H](O)[C@H]1OC[C@H](O)[C@H]1O` as the compound, how does the “activity change, negative = cytotoxicity” value read?
**A.** Its value is 6.97%.

**Q.** For `N[C@@H]1c2cccnc2[C@H](OC(=O)N2CCC(n3c(=O)[nH]c4ncccc43)CC2)CC[C@H]1c1cccc(F)c1F`, which “activity change, negative = cytotoxicity” value is on record?
**A.** Its value is -12.1%.
